Source: PubChem BioAssay AID1259418 (Broad Institute, 2018)
The whole screen tested about 3,400 compounds, of which about 840 (25%) were called active. Not shown: some 11% with an inconclusive outcome.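 The calls were made as follows: active = fitted half-maximal concentration of signal decrease at or below twice the sample's top tested concentration; inconclusive = flat curve between -70 and -30 percent, or poor fit; inactive = flat within 30 percent, signal rise, or potency above limit.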 A selection follows. Entries with a potency or affinity are not part of this list.

Experiment: inhibitors of Toxoplasma growth in IFN-γ-primed HeLa – cell-based, ME49Luc, luciferase, 72 h, dose response (AID 1259418)
Details: T. gondii ME49Luc in IFN-y HeLa, active compounds read low, -100% = high-dose IFN-γ control wells; at 19.5 µM unless noted

Structure (SMILES)	max activity
CCOc1ccc(NC(=O)COc2nc(CC)nc3ccccc23)cc1	16% [at 10 µM] (inactive)
Cc1ccc(S(=O)(=O)Nc2ccc3c(c2)C(=O)N([C@H](C)CO)C[C@H](C)[C@H](CN(C)Cc2ccc(C(F)(F)F)cc2)O3)cc1	19.4% [at 10 µM] (inactive)
CCOc1ccc(-c2nc3c(s2)CN(S(=O)(=O)c2ccccc2Cl)CC3)cc1	22.6% (inactive)
O=C(c1cccc(F)c1)N1CCC2(CC1)Nc1ccc(Cl)cc1-n1cccc12	9.53% [at 0.68 µM] (inactive)
CCOc1ccccc1NC(=O)CN1CCC2(CC1)N=C(c1ccc(F)cc1)C(=O)N2	13% (inactive)
Cc1nc(CCNC(=O)[C@H]2CCCN2S(=O)(=O)c2cccc(Cl)c2)cs1	-9.1% [at 0.35 µM] (inactive)
CCOc1ccc(-c2nc(CN(c3ccc(OC)cc3)S(=O)(=O)c3ccc(C)cc3)c(C)o2)cc1	8.75% [at 1.35 µM] (inactive)
Cc1ccc2c(c1C)-n1cccc1C1(CCN(C(=O)Cc3ccccc3)CC1)N2	4.08% [at 0.68 µM] (inactive)
CCOc1ccc(-c2nc(CN(c3ccccc3)S(=O)(=O)c3cccs3)c(C)o2)cc1OC	-33.6% [at 10 µM] (inactive)
CCOc1ccc(-c2nc(CN(c3ccc(C)cc3)S(=O)(=O)c3cccs3)c(C)o2)cc1OC	101% [at 10 µM] (inactive)
COc1ccccc1NC(=O)N1CCc2nc(-c3ccc(OC)c(OC)c3)sc2C1	6.68% [at 0.16 µM] (inactive)
C[C@]12CCC3=C4CCC(=O)C=C4CC[C@H]3[C@@H]1CC[C@@]2(O)CC#N	15.3% (inactive)
Cc1ccc(N2CCC[C@]3(C(=O)O)CN(CCN(C)C)C[C@H]3C2)nn1	40.3% (inactive)
Cc1cccc(N2CCN(C(=O)c3ccc(-c4csc(C5CC5)n4)cc3)CC2)c1C	-9.59% [at 0.35 µM] (inactive)
CSc1cccc(NC(=O)CN2CCC3(CC2)N=C(c2ccc(Cl)cc2)C(=O)N3)c1	-30.9% (inactive)
COc1ccc(NC(=O)CN2CCC3(CC2)N=C(c2ccc(C)cc2)C(=O)N3)c(OC)c1	-8.99% [at 5 µM] (inactive)
COc1ccccc1NC(=O)CN1CCC2(CC1)N=C(c1cccc(C)c1)C(=O)N2	13.7% [at 0.35 µM] (inactive)
COc1ccc(C2=NC3(CCN(CC(=O)Nc4cccc(Cl)c4)CC3)NC2=O)cc1	-14.8% [at 2.6 µM] (inactive)
COc1cccc(NC(=O)CN2CCC3(CC2)N=C(c2cccc(Cl)c2)C(=O)N3)c1	-20.4% [at 0.68 µM] (inactive)
Cc1ccccc1NC(=O)CN1CCC2(CC1)N=C(c1cccc(Cl)c1)C(=O)N2	-14.5% (inactive)
CSc1cccc(NC(=O)CN2CCC3(CC2)N=C(c2cccc(F)c2)C(=O)N3)c1	27.3% (inactive)
Cc1ccc(C2=NC3(CCN(CC(=O)Nc4ccc(Cl)cc4)CC3)NC2=O)cc1	19.9% [at 1.35 µM] (inactive)
COc1cccc(NC(=O)Nc2ccc(-c3nc(-c4cc(C)ccc4C)co3)cc2)c1	10.1% [at 0.16 µM] (inactive)

Structure (SMILES)	max activity
CN(C)CCO[C@@H]1CN(C(=O)Cc2ccsc2)[C@H]2CCCO[C@@H]12	38.7% (inactive)
Cc1cccc(NC(=O)CN2CCC3(CC2)N=C(c2ccc(Cl)cc2)C(=O)N3)c1	17.4% (inactive)
Cc1[nH]c2ccccc2c1C(=O)C(=O)NC1CC(=O)N(c2cccc(F)c2)C1 (stereo unspecified)	13.3% [at 0.35 µM] (inactive)
COc1ccc(C)cc1Nc1nc(-c2ccc(Cl)cc2)nc2ccccc12	-11.5% [at 2.6 µM] (inactive)
Clc1ccc(-c2nc(N3CCc4ccccc43)c3ccccc3n2)cc1	-11.3% (inactive)
COc1ccc2c(c1)NC1(CCN(C(=O)c3ccc(C)c(C)c3)CC1)c1cccn1-2	-9.14% [at 2.6 µM] (inactive)
CCc1ccc(NC(=O)N2CCN(Cc3nc(-c4ccccc4C)oc3C)CC2)cc1	20.1% [at 0.16 µM] (inactive)
Cc1oc(-c2ccccc2)nc1Cn1nnc(-c2nc(-c3ccc(F)c(Br)c3)no2)c1C	9.89% (inactive)
COc1cccc(NC(=O)CN2CCC3(CC2)N=C(c2ccc(Cl)cc2)C(=O)N3)c1	-17.6% [at 1.35 µM] (inactive)
Cc1cccc(CN2CCC(CNc3nc(-c4ccc(Cl)cc4)nc4ccccc34)CC2)c1	-45.1% [at 0.35 µM] (inactive)
COc1ccc(-c2nc(NCC3CCN(Cc4ccc(Cl)cc4)CC3)c3ccccc3n2)cc1	14.4% [at 2.6 µM] (inactive)
COc1ccc(-c2nc(NCc3ccc(F)cc3)c3ccccc3n2)cc1	18.6% [at 1.35 µM] (inactive)
COc1ccc(-c2nc(NCc3ccc(C)cc3)c3ccccc3n2)cc1	-20.6% [at 5 µM] (inactive)
COc1ccc(-c2nc(NCC3CCN(Cc4ccccc4F)CC3)c3ccccc3n2)cc1	-29.4% (inactive)
CSc1ccc(-c2noc(-c3nnn(Cc4nc(-c5ccc(C)cc5)oc4C)c3C)n2)cc1	4.87% (inactive)
COc1cc(C(=O)N2CCC3(CC2)Nc2ccc(C)c(C)c2-n2cccc23)cc(OC)c1OC	7.01% [at 0.16 µM] (inactive)
N#C[C@H]1N[C@@H](CO)[C@H]1c1ccc(C#CC2CCCCC2)cc1	49.7% (inactive)
Cc1cccc(-c2ccc(C3[C@H]4CNC[C@@H]3N4Cc3cccc(F)c3)cc2)c1 (stereo partly specified)	19.8% (inactive)
COc1cccc(S(=O)(=O)N2CC[C@@H]3[C@H]2c2cc(C#Cc4cccnc4)ccc2N[C@@H]3CO)c1	31.2% [at 5 µM] (inactive)
Fc1cccc(-c2ccc(C3[C@H]4CNC[C@@H]3N4Cc3cncnc3)cc2)c1 (stereo partly specified)	50.5% (inactive)
O=C(C1CCOCC1)N1CC(=O)N2[C@@H](CO)[C@@H](c3ccc(C#CC4CCCCC4)cc3)[C@@H]2C1	25.9% [at 10 µM] (inactive)
O=C(Nc1ccccc1)Nc1ccc(-c2nc(-c3ccccc3)co2)cc1	51.3% (inactive)
COc1cccc(-c2nc3c(s2)CN(S(=O)(=O)c2ccc(OC)c(OC)c2)CC3)c1	6.21% [at 10 µM] (inactive)
